Source: PubChem BioAssay (NCATS)
Several values for one entry are separate records, joined by “and”; a condition that tells them apart may be missing. Equal entries are not always repeated. Values without a mark were called inactive. Records with an inconclusive call do not appear. Activity calls are given as the source filed them. Unless noted, calls follow the shape of the dose curve; as a rule, active = well fitted curve in the direction sought with a large enough effect; inconclusive = small, poorly fitted or top-dose-only effect, or another doubt; inactive = no such curve, though single readings can be large; an effect the other way counts as inactive or inconclusive.

Key:
[1] = Cell Viability - BJ (AID 421; calls by dose curve;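 also: potency is read from the fitted curve at half-maximal effect; cells exposed to compound for 40 hours at 37 °C before readout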); settings: BJ fibroblast viability, qHTS
In short: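 Normal human BJ foreskin fibroblasts, 1500/well in complete medium, treated 40 hr at 37 °C. Cellular ATP by CellTiter-Glo luminescence; normalized to DMSO and 100 uM tamoxifen, AC50 from Hill fit.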

[2] = Cell Viability - MRC5 (AID 434; calls by dose curve;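 also: potency is read from the fitted curve at half-maximal effect; potency reflects cytotoxicity seen as loss of intracellular ATP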); settings: MRC5 lung fibroblast viability, qHTS
In short: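 qHTS cytotoxicity in human lung fibroblast MRC5 cells; 40 hr treatment, 37 °C; cellular ATP by luciferase luminescence; DMSO = 0%, 100 uM tamoxifen = 100% inhibition; Hill-fit AC50.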

[3] = Cell Viability - SK-N-SH (AID 435; calls by dose curve;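 also: potency is read from the fitted curve at half-maximal effect; compound exposure lasted 40 h at 37 °C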); settings: SK-N-SH neuroblastoma cell viability qHTS
In short: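 SK-N-SH human neuroblastoma cells (1500/well) were exposed to compounds in complete medium for 40 h at 37 °C, and intracellular ATP was then measured by CellTiter-Glo luminescence. AC50 was taken from Hill fits, normalized to DMSO and 100 uM tamoxifen.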

[4] = Cell Viability - N2a (AID 540); settings: N2a mouse neuroblastoma cell viability; activity change, negative = cytotoxicity: at 92.2 µM (top of the series); also: nearly all actives have a fitted effect of over 45% in size; also: potency is read from the fitted curve at half-maximal effect;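 as to activity change, negative = cytotoxicity: plate controls were DMSO alone for no effect and tamoxifen control for full effect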
In short: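 Luminescent ATP signal (CellTiter-Glo, 20 min at room temperature) served as the viability read-out after N2a cells were treated with compounds for 40 hours at 37 °C. Concentration-response data were fitted to the Hill equation for AC50.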

[5] = Cell Viability - SH-SY5Y (AID 544); settings: SH-SY5Y neuroblastoma cell viability; viability change, negative = cytotoxic: at 92.2 µM (top of the series); also: nearly all actives have a fitted effect of over 55% in size; also: potency is read from the fitted curve at half-maximal effect
In short: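 Luminescent ATP read-out (CellTiter-Glo) measures loss of viable SH-SY5Y neuroblastoma cells after 40 hr compound exposure at 37 °C. AC50 values derive from standard Hill modelling of qHTS concentration-response data.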

[6] = Cell Viability - Renal Proximal Tubule (AID 545); settings: renal proximal tubule cells viability, primary cells of rat origin; activity change, negative = cytotoxicity: at 91.7 µM (top of the series); also: nearly all actives have a fitted effect of over 40% in size; also: potency is read from the fitted curve at half-maximal effect
In short: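 Primary rat renal proximal tubule cells (1000/well) were treated with compounds for 40 hr at 37 °C in complete medium. Intracellular ATP was measured by CellTiter-Glo luminescence, and AC50 values came from Hill-equation fits of concentration-response data.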

[7] = Cellular Toxicity (caspase-3) HepG2 (AID 654); settings: HepG2 caspase-3 activation, luminescence; series mostly up to 92.2 µM; also: potency is read from the fitted curve at half-maximal effect;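 as to caspase-3 activation: cells exposed to compound for 16 hours before reading; 0% = DMSO alone and 100% = caspase signal from 100 µM tamoxifen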
In short: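 Cells plated 5 hr at 37 °C, compound added, incubated 16 hr at 37 °C. Caspase-Glo 3/7 reagent followed, 20 min at room temperature, then luminescence read. Activation scored as signal increase; AC50 from Hill fit.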

[8] = Cellular Toxicity (caspase-3) HUV-EC-C (AID 656); settings: HUV-EC-C cells, caspase-3 activation (apoptosis); series mostly up to 92.2 µM; also: potency is read from the fitted curve at half-maximal effect
In short: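 HUV-EC-C endothelial cells, 1000/well, were pre-incubated 5 hr at 37°C, then exposed to compounds for 16 hr at 37°C. Caspase-Glo 3/7 luminescence was read after 20 min at room temperature. AC50 came from Hill fits, normalized to DMSO and 100 uM tamoxifen.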

[9] = Cellular Toxicity (caspase-3) Mesangial (AID 660); settings: mesangial cells, normalized: DMSO 0%, 100 µM tamoxifen 100%; at 91.7 µM (top of the series);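 also: combined caspase 3 and 7 activity read by Caspase-Glo luminescence; cells exposed to compound for 16 h before the caspase read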
In short: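 Mesangial cells, 1000/well, 5 h settle at 37 °C; compound 16 h, 37 °C; Caspase-Glo 3/7 reagent 20 min RT; luminescence. Norm.: DMSO = 0%, tamoxifen 100 uM = 100%. AC50, Hill fit.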

[10] = Cellular Toxicity (caspase-3) N2a (AID 665); settings: N2a cells, luminescence; Potency: caspase-3 activation; series mostly up to 92.2 µM;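 also: compound exposure lasted 16 h at 37 °C before readout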
In short: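 N2a cells, 1500/well, 5 h settle at 37 °C; cpd 16 h, 37 °C; Caspase-Glo 3/7, 1 h RT; luminescence. Norm: DMSO = 0, 10 uM staurosporine = 100%. AC50, Hill fit.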

[11] = Cellular Toxicity (caspase-3) NIH 3T3 (AID 666); settings: NIH 3T3 caspase-3 activation, apoptosis/toxicity; series mostly up to 92.2 µM;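 also: caspase signal read after 16 h compound exposure; 0% = DMSO basal and 100% = 100 µM tamoxifen stimulation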
In short: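 Luminescence from aminoluciferin released by caspase-3/7 cleavage of a peptide substrate served as read-out. Mouse fibroblast NIH 3T3 cells were exposed to compounds over a concentration range for 16 hours, and AC50 values came from standard Hill modelling.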

[12] = Cellular Toxicity (caspase-3) Renal Proximal Tubule (AID 667); settings: renal proximal tubule cells, primary cells freshly taken from rat, solvent-only wells 0%, staurosporine 100%; series mostly up to 91.7 µM;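 also: cells exposed to compound for 16 hours at 37 °C before detection; 0% = DMSO basal and 100% = 10 µM staurosporine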
In short: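 Primary rat proximal tubule cells, 1000/well, 5 h plating at 37 °C, then compound 16 h at 37 °C. Caspase-Glo 3/7 reagent, 1 h RT, luminescence. Normalized to DMSO (basal) and 10 uM staurosporine (100%); Hill-fit AC50.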

[13] = biological target: Cytochrome P450 3A4 (Homo sapiens) (UniProt P08684); test: qHTS Assay for Activators of Cytochrome P450 3A4 (AID 885); settings: recombinant CYP3A4, Luciferin-PPXE luminescence, 60 min; series mostly up to 57.1 µM; also: nearly all actives have a fitted effect of over 65% in size
Sequence of Cytochrome P450 3A4 (Homo sapiens) (P08684 whole entry, looked up): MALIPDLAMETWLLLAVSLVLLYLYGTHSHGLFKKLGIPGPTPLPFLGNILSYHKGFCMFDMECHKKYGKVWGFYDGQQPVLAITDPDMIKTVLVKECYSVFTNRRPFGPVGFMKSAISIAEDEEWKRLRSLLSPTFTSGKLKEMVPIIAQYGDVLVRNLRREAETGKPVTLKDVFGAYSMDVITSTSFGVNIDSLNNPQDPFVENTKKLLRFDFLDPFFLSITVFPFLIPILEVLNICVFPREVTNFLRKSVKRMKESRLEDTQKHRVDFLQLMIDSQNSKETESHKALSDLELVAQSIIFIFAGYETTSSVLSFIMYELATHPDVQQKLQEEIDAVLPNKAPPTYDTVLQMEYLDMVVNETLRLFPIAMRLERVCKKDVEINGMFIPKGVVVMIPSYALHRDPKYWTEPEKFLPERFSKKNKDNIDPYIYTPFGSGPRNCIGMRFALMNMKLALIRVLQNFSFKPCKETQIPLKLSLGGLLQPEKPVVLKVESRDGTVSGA
In short: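 Human CYP3A4 (20 nM) with Luciferin-PPXE at 25 uM (its KM) in 200 mM KPO4; 10 min compound preincubation, then NADPH regeneration and 60 min reaction at RT. Luciferin read by luminescence; normalized to 57 uM ketoconazole full inhibition.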

[14] = Cell Viability - LYMP1-003 - Assay at 24 hr (AID 963); settings: LYMP1-003 lymphoblastoid cell viability; series mostly up to 92.2 µM; also: potency is read from the fitted curve at half-maximal effect;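 as to viability change, negative = cytotoxic: plate controls were DMSO only for no effect and tetraoctylammonium bromide positive control for full effect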
In short: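 Cells seeded at 2500/well, 5 hr at 37 C; compounds added; 24 hr at 37 C; CellTiter-Glo added, 30 min room temperature; luminescence read. Decrease in ATP taken as cytotoxicity, AC50 from Hill modelling.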

[15] = biological target: Peroxisome proliferator-activated receptor alpha (Homo sapiens) (UniProt Q07869); test: qHTS assay for small molecule agonists of the peroxisome proliferator-activated receptor alpha (PPARalpha) signaling pathway (AID 651778); settings: PathHunter PPARalpha complementation, chemiluminescence, 6 h; max response: stronger effect = higher value; also: potency is read from the fitted curve at half-maximal effect; as to max response: % of control where 0% means no effect
Sequence of Peroxisome proliferator-activated receptor alpha (Homo sapiens) (Q07869 whole entry, looked up): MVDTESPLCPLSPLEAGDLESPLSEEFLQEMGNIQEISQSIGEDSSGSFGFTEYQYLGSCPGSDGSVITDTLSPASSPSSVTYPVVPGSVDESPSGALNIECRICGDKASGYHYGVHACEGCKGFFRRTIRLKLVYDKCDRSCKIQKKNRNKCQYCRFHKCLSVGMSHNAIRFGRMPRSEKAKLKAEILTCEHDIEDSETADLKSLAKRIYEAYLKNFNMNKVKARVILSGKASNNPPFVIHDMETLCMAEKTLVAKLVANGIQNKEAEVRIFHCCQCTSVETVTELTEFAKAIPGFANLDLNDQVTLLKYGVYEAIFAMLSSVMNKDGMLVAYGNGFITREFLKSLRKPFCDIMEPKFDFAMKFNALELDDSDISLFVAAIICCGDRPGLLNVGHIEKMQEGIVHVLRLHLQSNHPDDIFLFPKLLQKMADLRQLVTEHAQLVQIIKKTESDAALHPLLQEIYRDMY
In short: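 Chemiluminescence from complemented enzyme reported PPARalpha activation in cells after 6 hr of compound treatment at 37 C. The detection reagent was incubated for 60 min at room temperature, and compounds were scored as agonists.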

[16] = qHTS assay for cell viability of HEK293 cells (AID 743288); settings: ATP luminescence (CellTiter-Glo), 18 h; max response: stronger effect = lower value; also: nearly all actives have a fitted effect of over 50% in size; also: potency is read from the fitted curve at half-maximal effect; as to max response: % is scaled to controls: 0 for no effect and ±100 for the full control effect
In short: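 Parental HEK293 cells were seeded at 2,000 cells/well, rested at least 5 h at 37 C, then exposed to compounds in DMSO for 18 h at 37 C. Viability was read as ATP-dependent luciferase luminescence after 30 min at room temperature.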

[17] = qHTS assay for cell viability of the p53RE-bla HCT-116 cell line (AID 743292); settings: p53RE-bla HCT-116 viability, ATP luminescence, 16 h; series mostly up to 95 µM; also: nearly all actives have a fitted effect of over 55% in size; also: potency is read from the fitted curve at half-maximal effect; as to activity change, negative = cytotoxicity: % is scaled to controls: 0 for no effect and ±100 for the full control effect
In short: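 ATP-based luminescence, 16 h compound exposure at 37 C, p53RE-bla HCT-116 cells at 4,000/well.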

[18] = NFAT Signaling Pathway (AID 444; active = well fitted curve in either direction with a large enough effect, not every such curve was filed as active;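 also: carbachol stimulus at about its EC50 of 1 µM final; % is scaled to controls: 0 for no effect and ±100 for the full control effect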); settings: Jurkat NFAT-bla M1, carbachol, beta-lactamase ratio, 5 h; at 17.2 µM (top of the series) unless noted
In short: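 Read-out: CCF4 FRET ratio (460 nm/530 nm) after 1 h RT dye loading, used for %activity and AC50 from titration series. Cells: Jurkat NFAT-β-lactamase/M1 line, treated with compound plus 1 uM carbachol for 5 h, 37 °C.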

[19] = Stat Signaling Pathway (AID 446; active = well fitted curve in either direction with a large enough effect, not every such curve was filed as active;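 also: ME-180 cervical cancer cells given 40 pM IL-6 alongside compound; SIE-controlled beta-lactamase reporter measured as 460/530 nm FRET emission ratio; % is scaled to controls: 0 for no effect and ±100 for the full control effect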); settings: ME-180 SIE beta-lactamase reporter, IL-6 stimulated, 5 h; at 17.2 µM (top of the series) unless noted
In short: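 ME-180 cells carrying a SIE-driven beta-lactamase reporter are stimulated with 40 pM IL-6 for 5 h at 37C in the presence of compound. The 460/530 nm FRET substrate ratio is read after 2.5 h at RT. Data are normalised to 300 pM IL-6 and to 125 nM JAK inhibitor controls.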

[20] = biological target: Glucocorticoid receptor (Homo sapiens) (UniProt P04150); test: GR-GFP Redistribution (AID 450;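 active = compounds whose dose series gives a full or clear partial fitted curve of increased nuclear translocation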; also: potency is read from the fitted curve at half-maximal effect); settings: U2OS GR-GFP nuclear translocation, laser cytometry, 2 h; series mostly up to 20.6 µM
Sequence of Glucocorticoid receptor (Homo sapiens) (P04150 whole entry, looked up): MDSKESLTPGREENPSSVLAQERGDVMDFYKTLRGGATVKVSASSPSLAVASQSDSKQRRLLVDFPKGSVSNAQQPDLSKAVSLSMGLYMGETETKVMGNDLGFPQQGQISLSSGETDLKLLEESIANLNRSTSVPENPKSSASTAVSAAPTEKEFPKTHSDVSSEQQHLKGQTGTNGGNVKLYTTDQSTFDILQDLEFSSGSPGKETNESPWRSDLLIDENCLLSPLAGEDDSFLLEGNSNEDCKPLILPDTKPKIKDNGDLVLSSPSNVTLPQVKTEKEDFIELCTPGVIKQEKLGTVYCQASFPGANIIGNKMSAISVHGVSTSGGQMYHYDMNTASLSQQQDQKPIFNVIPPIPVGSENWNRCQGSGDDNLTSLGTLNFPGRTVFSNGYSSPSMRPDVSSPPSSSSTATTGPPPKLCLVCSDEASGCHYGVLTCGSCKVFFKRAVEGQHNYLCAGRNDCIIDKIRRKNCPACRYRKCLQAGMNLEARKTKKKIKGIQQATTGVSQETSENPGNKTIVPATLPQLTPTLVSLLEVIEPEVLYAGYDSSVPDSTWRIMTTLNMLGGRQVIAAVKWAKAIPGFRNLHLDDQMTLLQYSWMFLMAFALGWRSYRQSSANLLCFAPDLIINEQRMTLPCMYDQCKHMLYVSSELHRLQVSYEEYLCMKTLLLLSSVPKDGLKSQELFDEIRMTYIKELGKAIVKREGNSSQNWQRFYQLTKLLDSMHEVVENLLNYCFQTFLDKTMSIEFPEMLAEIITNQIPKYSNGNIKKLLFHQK

Structure (SMILES): Oc1ccc2cc(SSc3ccc4cc(O)ccc4c3)ccc2c1
- Potency [1]: 49.1 µM (active)
- Potency [2]: 38.3 µM (active)
- Potency [3]: 42.5 µM (active)
- activity change, negative = cytotoxicity [4]: -111% (active)
- viability change, negative = cytotoxic [5]: -101% (active)
- activity change, negative = cytotoxicity [6]: -82.8% (active)
- Potency [7]: inactive
- Potency [8]: inactive
- caspase-3 activation [9]: -1.21%
- Potency [10]: inactive
- Potency [11]: inactive
- outcome [12]: inactive
- Potency [13]: inactive
- Potency [14]: 50.1 µM (active)
- max response [15]: -7.41%
- max response [16]: -14.6%
- Potency [17]: inactive

Structure (SMILES): COCCNc1cc(C)c(C#N)c2nc3ccccc3n12
- activity change, negative = inhibition [18]: 12.9%
- activity, negative = inhibition [19]: 4.06%
- Potency [20]: > 20.6 µM

Structure (SMILES): O=[N+]([O-])c1cc([N+](=O)[O-])c2ccc(S(=O)(=O)O)cc2c1O
- Potency [1]: > 92 µM
- Potency [2]: > 92 µM
- Potency [3]: > 92 µM
- Potency [4]: inactive
- Potency [5]: inactive
- Potency [6]: inactive
- Potency [7]: inactive
- Potency [8]: inactive
- caspase-3 activation [9]: 1.36%
- Potency [10]: inactive
- Potency [11]: inactive
- outcome [12]: inactive
- Potency [14]: inactive
- max response [16]: -2.67%
- Potency [17]: inactive

Structure (SMILES): Cc1cc(O)c(C(C)(C)C)cc1Sc1cc(C(C)(C)C)c(O)cc1C
- Potency [1]: 43.8 µM (active)
- Potency [2]: 40.2 µM (active)
- Potency [3]: 23 µM (active)
- Potency [4]: 12.6 µM (active)
- Potency [5]: 31.6 µM (active)
- Potency [6]: 25.1 µM (active)
- Potency [7]: 63.1 µM (active)
- Potency [8]: 50.1 µM (active)
- caspase-3 activation [9]: 140% (active)
- Potency [10]: inactive
- Potency [11]: inactive
- Potency [13]: inactive
- Potency [14]: 39.8 µM (active)
- Potency [15]: 11.2 µM (active) and 4.47 µM (active)
- Potency [16]: 70.8 µM (active) and 50.1 µM (active)
- Potency [17]: 28.2 µM (active) and 25.1 µM (active)

Structure (SMILES): Cc1ccc(-c2nnc(-c3ccccc3)o2)cc1Br
- activity change, negative = inhibition [18]: -13.3%
- activity, negative = inhibition [19]: 27.2%
- Potency [20]: > 20.6 µM

Structure (SMILES): O=C1OC(O)C(C(Cl)Cl)=C1Cl (stereo not given)
- Potency [1]: 41.2 µM (active)
- Potency [3]: 30.2 µM (active)
- activity change, negative = cytotoxicity [4]: -101% (active)
- Potency [5]: 15.8 µM (active)
- Potency [6]: 31.6 µM (active)
- Potency [7]: inactive
- Potency [8]: inactive
- Potency [11]: inactive
- outcome [12]: inactive
- max response [15]: -7.18%
- max response [16]: -27.5%

Structure (SMILES): Cc1cccc(Nc2ncnc3ccccc23)c1
- activity change, negative = inhibition [18]: -1.27%
- activity, negative = inhibition [19]: -0.134%
- Potency [20]: > 20.6 µM

Structure (SMILES): O=C=Nc1ccc(Cc2ccc(N=C=O)cc2)cc1
- Potency [1]: > 92 µM
- Potency [2]: > 92 µM
- Potency [3]: > 92 µM
- Potency [4]: inactive
- Potency [5]: inactive
- Potency [6]: inactive
- Potency [7]: inactive
- Potency [8]: inactive
- caspase-3 activation [9]: -0.349%
- Potency [10]: inactive
- Potency [11]: inactive
- outcome [12]: inactive
- Potency [13]: inactive
- Potency [14]: inactive
- max response [15]: -0.535% and -0.74%
- max response [16]: 9.46% and -11.9%
- Potency [17]: inactive

Structure (SMILES): CC(=O)Nc1ccc(C(=O)CCl)cc1
- Potency [1]: 36.2 µM (active)
- Potency [3]: 15.6 µM (active)
- Potency [4]: 25.1 µM (active)
- Potency [5]: 3.16 µM (active)
- Potency [6]: 31.6 µM (active)
- Potency [7]: inactive
- Potency [8]: inactive
- caspase-3 activation [9]: -4.19%
- Potency [10]: inactive
- Potency [11]: inactive
- outcome [12]: inactive
- Potency [14]: 39.8 µM (active)
- max response [15]: -5.76% and -2.53%
- Potency [16]: 22.4 µM (active) and 25.1 µM (active)
- Potency [17]: inactive
